Pf Dd2 inh – Plasmodium falciparum Dd2 growth inhibition; P. falciparum Dd2 growth, SYBR Green, 72 h; 120,000 tested, 4.3% active; AID 1347417; Potency, µM (series often up to 28.9 µM), for inactives: at the top dose activity, negative = inhibition, usual class: inhibitors; active = well fitted inhibition curve with a large enough effect;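 note: plate controls were DMSO vehicle for no effect and reference drug for full effect; nearly all actives have a fitted effect of over 65% in size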
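Infected erythrocytes (Dd2, 0.3% parasitemia, 2.5% hematocrit final) are added to compound in RPMI-1640/Albumax II medium, grown 72 h at 37C in low oxygen, then lysed with saponin/Triton-X containing SYBR Green and read by fluorescence.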
* hit, by the source's call; i = inactive; [ ] = dose if it differs, or a comment. Only a selection was taken, and hits are over-represented in it overall. Potency is the fitted concentration of half-maximal effect.

SMILES	Pf Dd2 inh
CCNC(=O)N1C[C@@H](Oc2cccnc2)C[C@H]1C(=O)N1CCCC1	-15%
CCCC(=O)N1Cc2ccccc2CC2(CCCCN2Cc2ccncc2)C1 (centres undefined)	8.9µM*
COc1ccc(S(=O)(=O)NC[C@@H]2C=C(C)[C@H](CC(=O)NCc3ccc(C#N)cc3)C[C@H]2C(C)C)cc1	-4%
CCc1nnc([C@@H]2CC(F)(F)CN2C(=O)c2cnco2)o1	26%
COc1ccc(C2Cn3nnc(-c4nc(-c5ccc(F)c(F)c5)no4)c3CO2)cc1 (centres undefined)	i
Cn1nc(-c2ccc3ccccc3c2)cc1[C@H]1CN2CC[C@H]1C[C@@H]2CNS(=O)(=O)c1cccs1	13µM*
O=C(NCc1cccn1Cc1ccccc1)Nc1cccc(C(F)(F)F)c1	8.9µM*
C=CCn1cc2c3c(cccc31)[C@H](CC(C)C)N[C@H](C(=O)NCc1ccccn1)C2	11µM*
COc1ccc(C2Cn3nnc(-c4nc(-c5ccc(C)cc5)no4)c3CO2)cc1 (centres undefined)	i
O=C1CCCCN1CC(=O)N1CCCC(c2ccccc2)(c2ccccc2)C1	i
O=C(c1cccc2c1NCCC2)N1CCn2nc(C(O)C3CC3)cc2C1 (centres undefined)	-4%
COC(=O)C1CCN(C(=O)CC[C@H]2CNC(=O)[C@@H]3[C@@H](CCN3Cc3ccc(OC)cc3)N2C)CC1	-12%
O=C(NCCN1CCCCC1)c1ccc(-c2ccc(N3CCCCC3)nc2)cc1	-17%
COc1ccc(CNC[C@H]2C[C@@H]3CCN2C[C@@H]3c2cc(-c3ccc(F)cc3)nn2C)cc1	13µM*
O=C([C@@H]1C[C@H](F)CN1C(=O)Nc1ccc(Br)cc1)N1CCCCC1	16%
CN(C)S(=O)(=O)CCCN1CCC2(CC1)NC(=O)CC2C(=O)O (centres undefined)	-24%
CCOC(=O)Cn1cnc2onc(-c3ccc(F)cc3)c2c1=O	14%
Cc1cc(OCCn2cc(C(=O)c3ccco3)c3ccccc32)ccc1Cl	1.1µM*
COc1ccc(Cn2c(C3CCN(C(=O)c4cccc(OC)c4)CC3)n[nH]c2=O)cc1	-10%
CN1CCCCCCN(Cc2ccc3[nH]ccc3c2)[C@H]2CCC[C@H]2C1=O	2µM*
CCOC(=O)Cc1ccc(NC(=O)NCc2cccn2Cc2ccccc2)cc1	-28%
CCc1ccc(Cn2c(CNS(=O)(=O)c3ccc(C)c(C)c3)nc3cccnc32)cc1	-15%
O[C@H]1[C@H](n2cc(-c3cccc(F)c3)nn2)c2ccccc2C12CCNCC2	-10%
O=C(Cc1cccs1)Nc1ccc2c(N3CCCCC3)ncnc2c1	5µM*
O=C(c1ccco1)N1CCc2nn(Cc3ccccc3)c(=O)n2CC1	i
SMILES	Pf Dd2 inh
CCc1ccccc1N(C)C(=O)Cc1c(C(=O)O)c(C)cn1C	-11%
COCCO[C@H]1C(=O)N(C2CCN(C(=O)Nc3ccccc3F)CC2)[C@H]1c1ccncc1	25%
COc1cccc(CN2CCC3(C2)NC(=O)c2ccccc2O3)c1 (centres undefined)	13µM*
CCc1ccc(CNC(=O)c2ccc(-n3c(C)cc4c3CCC(C)C4)cc2)cc1 (centres undefined)	13µM*
COC[C@]1(O)CCN(C(=O)C2(c3ccc(OC)cc3)CC2)CC1(C)C	-1%
Cc1cc2c(n1-c1ccc(C(=O)NCc3cccc(Br)c3)cc1)CCC(C)C2 (centres undefined)	11µM*
O=C(c1cccc(O)c1)N1CCC(CO)(CN2CCCC2)CC1	-1%
OCC1(Cc2ccccc2C(F)(F)F)CCNCC1	-4%
COc1ccc(C(=O)NCC(c2ccc(N(C)C)cc2)N2CCOCC2)cc1 (centres undefined)	46%
Cc1ccc(NC(=O)c2nc(S(=O)(=O)Cc3ccc(F)cc3)ncc2Cl)cc1C	43%[5.79 µM]
CN(C)[C@@H]1CN(C(=O)c2ccsc2)CC[C@]1(O)c1ccccc1	i[5.79 µM]
CN1C(=O)[C@H]2CN(Cc3ccc4[nH]ccc4c3)C[C@H]2C1=O	i
Cc1ccccc1-c1cc(C(=O)NCc2cccnc2)c2c(c1)N(C)CCO2	-11%[44.1 µM]
CCC(c1cccs1)N1C(=O)[C@H]2CN(Cc3cccnc3)C[C@H]2C1=O (some centres undefined)	87%
COc1ccc(NC(=O)c2c(OC)cc(=O)n3c2CCCC3)cc1OC	i
CCC(NCc1cn(CCC(N)=O)c2ccccc12)c1cccs1 (centres undefined)	-24%
Cn1nc2n(c1=O)CCN(CC1CCCCC1)CC2	-8%
COc1ccc(-c2nc3c(c(=O)[nH]2)CCN(S(=O)(=O)C2CC2)C3)cc1	-15%
CC(=O)N1CC(=O)Nc2ccc(F)cc2C1c1ccccc1 (centres undefined)	20%
CCc1nc(-c2c3n(c(=O)n(CC(=O)Nc4cccc(Cl)c4)c2=O)CCCCC3)no1	-4%
COc1ccc(CCC(=O)N2[C@H]3CC[C@@H]2c2cnc(-c4ccccc4)nc2C3)cc1	-27%
CC(=O)N1CC2(Cc3ccccc31)CN(C(=O)c1cccc(Cl)c1)C2	-9%
CC(C)CC(=O)NCCC1CCN(C(=O)Nc2ccccc2)CC1	-13%
c1ccc(C2CNC2)nc1	-2%[76.6 µM]
Cc1ccc(C(=O)NC2CCN(c3cc(-c4cccs4)[nH]n3)C2)cc1F (centres undefined)	i
SMILES	Pf Dd2 inh
CCCC(=O)N1Cc2ccccc2CC2(CCCCN2CC2CCOCC2)C1 (centres undefined)	8.9µM*
O=C1NC2(CCCN(Cc3ccsc3)C2)COc2ccccc21 (centres undefined)	0%[44.1 µM]
O=C(CC[C@H]1NC(=O)c2ccccc2NC1=O)NCCc1ccncc1	6%
O=C(Cc1n[nH]c(=O)c2ccccc12)NC1CCCc2c1[nH]c1ccccc21 (centres undefined)	-17%
CCn1nc(C)c(CN(CCOC)C(=O)C2COc3ccccc3C2)c1C (centres undefined)	-6%
COCCC(=O)N1[C@H]2CC[C@@H]1c1cnc(-c3ccccc3)nc1C2	-15%
CCOCCOC1CCN(S(=O)(=O)c2cnn(CC)c2)CC1	80%
CC(=O)Nc1cccc(-c2cc3c(cn2)CN(Cc2ccccc2)CCN3)c1	i
COc1ccc(-c2cc([C@H]3CN4CC[C@H]3C[C@@H]4COC(=O)NC3CCCCC3)nc(C)n2)cc1	i
Cc1nn(-c2ccc(F)cc2)c(Oc2cccc(F)c2)c1CCC(=O)N1CCSCC1	7.9µM*
CCOc1ccc(NC(=O)Cn2c(C)cc3nc4n(c(=O)c32)CCCC4)cc1	i
OCC1(CN2CCCC2)CCN(Cc2ccc(Cl)cc2F)CC1	i
Cc1cccc(NC(=O)Cn2nc3n(c2=O)CCCCC3)c1C	254%
O=C(c1ccc2c(c1)OCO2)N1CCC2(CC1)N=C(c1ccc(Cl)cc1)NO2	7.9µM*
COc1ccccc1C(=O)N1CCC2(CC1)c1nccn1-c1ccccc1CN2CC(C)C	0.89µM*
CC(=O)c1cc(CC(=O)N[C@@H]2COCC[C@@H]2OCc2ccccc2)cs1	8%
Cc1nc2c(C(=O)NCCc3ccc(Cl)cc3)c[nH]n2c(=O)c1Cc1ccccc1F	30%
CN(C)c1cccc(Oc2nnnn2[C@H]2CO[C@H]3[C@@H]2OC[C@@H]3NC(=O)CC(C)(C)CC(=O)O)c1	0%
CCOc1ccc(C2Cn3nnc(-c4nc(-c5cccnc5)no4)c3CO2)cc1 (centres undefined)	-5%
C[C@H]1[C@@H]2[C@@H](O)C([C@H](C)C(=O)NCc3cccs3)CC[C@@]2(C)CC[C@@H]1NC(=O)c1cncnc1 (some centres undefined)	i
COCc1ncc(C)n1C1CCN(C(=O)C2CCC2)CC1	-4%
CCC(Sc1nc2ccccc2c(=O)n1CCc1ccc(OC)c(OC)c1)C(=O)N(CC)CC (centres undefined)	-5%
CCC(CC)CN1CC2(CCN(C(=O)c3cnc(NC)nc3)CC2)OC1=O	9%
CC(=O)N1CCC(n2nccc2NC(=O)c2ccc3c(c2)OCO3)CC1	5%

Bioassay records from PubChem BioAssay.
